Test results published in PubChem BioAssay AID2551 (National Center for Advancing Translational Sciences (NCATS), 2010).
About 17,000 (5.5%) of roughly 310,000 compounds were called active. Not shown: some 11% with an inconclusive outcome. Calls follow the shape of the dose curve; as a rule, active = well fitted inhibition curve with a large enough effect; inconclusive = small, poorly fitted or top-dose-only effect, or effect the other way; inactive = no such curve, though single readings can be large or run the other way. Shown is part of a subset that was picked to be rich in actives.

Each molecule was assayed against Nuclear receptor ROR-gamma (Mus musculus) (UniProt P51450) (assay: qHTS for inhibitors of ROR gamma transcriptional activity). Settings: Drosophila S2 Gal4-RORgamma UAS-luciferase reporter, 20 h; series mostly up to 53.6 µM.
Procedure, shortened: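 Compounds are pin-transferred onto Drosophila Schneider cells expressing a copper-inducible Gal4–ROR gamma transactivation domain fusion. After 1 hr, copper sulfate is added to 700 uM final; luciferase is read 20 hr later.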
% is scaled to controls: 0 for no effect and ±100 for the full control effect; potency is read from the fitted curve at half-maximal effect.
Also: nearly all actives have a fitted effect of over 60% in size.

Sequence of Nuclear receptor ROR-gamma (Mus musculus) (P51450 whole entry, looked up, the tested form may be a part): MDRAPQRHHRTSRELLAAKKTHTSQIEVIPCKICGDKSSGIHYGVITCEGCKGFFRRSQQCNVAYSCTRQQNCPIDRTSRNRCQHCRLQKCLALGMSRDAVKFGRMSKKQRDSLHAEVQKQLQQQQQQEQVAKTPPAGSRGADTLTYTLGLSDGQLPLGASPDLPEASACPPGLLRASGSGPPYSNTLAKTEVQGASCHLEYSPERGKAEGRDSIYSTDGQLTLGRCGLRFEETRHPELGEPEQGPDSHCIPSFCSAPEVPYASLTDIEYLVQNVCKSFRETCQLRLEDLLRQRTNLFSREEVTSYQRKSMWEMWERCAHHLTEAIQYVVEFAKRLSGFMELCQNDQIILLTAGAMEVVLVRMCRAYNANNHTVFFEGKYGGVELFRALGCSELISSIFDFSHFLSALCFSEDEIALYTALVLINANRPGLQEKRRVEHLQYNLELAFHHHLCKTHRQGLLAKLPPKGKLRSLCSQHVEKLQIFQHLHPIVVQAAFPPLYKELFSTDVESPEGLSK

Potency, active:
CC(NC(=S)NNS(=O)(=O)c1ccc(C(C)(C)C)cc1)c1ccccc1 (stereo not given) 8.91 µM
O=C(N/N=C/c1ccccc1O)C1CCCC1 0.158 µM
COc1ccc(C(=O)NNC(=S)NC(=O)c2ccccc2)cc1 4.47 µM
COc1ccc2nc(Nc3nc(-c4cc5ccccc5oc4=O)cs3)sc2c1 7.08 µM
Oc1c(Br)cc(/C=N/NC(=S)NCC2CCCO2)cc1Br (stereo not given) 0.1 µM
COc1ccc(Cc2nnc(NC(=O)c3cc(OC)c(OC)c(OC)c3)s2)cc1OC 7.08 µM
COc1cccc(CNC(=O)Cc2csc(Nc3nc(=S)[nH]c4ccccc34)n2)c1 6.31 µM
CCOc1cc(/C=C(/C#N)c2ccc(Cl)cc2)cc(Cl)c1OCC(=O)O 0.891 µM
Cc1cc(C)nc(NNC2=CC(=O)CC(C)(C)C2)n1 17.8 µM
CC(C)Oc1ccc(Cc2n[nH]c(=S)n2Cc2ccccc2)cc1Cl 3.98 µM
O=c1c2ccccc2[nH]c(=S)n1CCN1CCC(=C(c2ccc(F)cc2)c2ccc(F)cc2)CC1 11.2 µM
COC(=O)c1ccc(CSc2ccc3nnc(-c4ccccc4)n3n2)o1 10 µM
Cc1ccc(C2NC(=S)NC3=C2N2CCC3CC2)cc1 (stereo not given) 11.2 µM
Cc1ccc(C)c(N2CCN(C(=O)CCCCCn3c(=S)[nH]c4ccc(N5CCOCC5)cc4c3=O)CC2)c1 10 µM
COc1ccc(-c2oc3ncn(Cc4ccco4)c(=N)c3c2-c2ccc(OC)cc2)cc1 12.6 µM
O=C1N=C(N2CCc3ccccc3C2)S/C1=C\c1ccc(O)cc1 1.12 µM
CCN(Cc1ccccc1)C(=O)CN1C(=S)NC(C)(C)CC1C (stereo not given) 11.2 µM
COc1ccc(-c2cn3ccc(C)cc3n2)cc1 3.16 µM
O=c1c2cc(Br)ccc2nc(-c2cccc(Cl)c2)n1O 12.6 µM
Cc1cc(C)nc(-n2nc(C)cc2NC(=O)c2ccc(F)cc2F)n1 0.178 µM
Cc1ccc2sc(NNC(=O)c3ccc4c(c3)OCCO4)nc2c1C 7.94 µM
S=c1[nH]nc(-c2ccco2)n1/N=C/c1ccc(Br)s1 11.2 µM
O=c1c2ccccc2nc(N/N=C/c2ccccc2)n1O 11.2 µM

Potency, inactive:
O=C(NCc1ccccc1)C1CCN(C(=O)Cc2ccccc2)CC1
CCOc1ccc(-n2c(O)c(/C=N/Nc3nnc(C)c(=O)[nH]3)c3ccccc3c2=O)cc1
O=C(c1ccc(F)cc1)N1CCCC(C(=O)N2CCCCC2)C1 (stereo not given)
CCOc1ccc(CN2CCN(Cc3c[nH]c4ccccc34)CC2)cc1
CCCN1CCn2c3c(c4cc(Br)ccc42)CCCC31 (stereo not given)
Cc1cccc(OCCC(=O)Nc2cc(S(=O)(=O)N3CCCCC3)ccc2N2CCOCC2)c1
Cc1ccccc1-c1nc(CS(=O)(=O)CC(=O)NC(C)c2ccccc2)c(C)o1 (stereo not given)
C/C(=N\NC(=O)CNc1cccc2ccccc12)c1ccc(Br)s1
Cc1ccccc1OCC(=O)Nc1ccc(S(=O)(=O)N2CCOCC2)cc1
Cc1ccc(C(=O)Nc2ccc(NC(=O)c3cccs3)cc2)c(C)c1
COc1ccccc1OCC(O)CN1CCOCC1 (stereo not given)
CCOc1ccc(N/C=C/C(=O)c2cc(OC)c(OC)c(OC)c2)cc1
Cn1c(=O)c2sccc2n(Cc2ccc(Br)cc2)c1=O
Cc1cccc(OCC(=O)Nc2ccc(NC(=O)c3ccco3)c(C)c2)c1
N#Cc1cccc(CS(=O)(=O)c2nnnn2-c2cc(C(F)(F)F)cc(C(F)(F)F)c2)c1
O=c1[nH]c(CN2CCOCC2)nc2cc(Cl)ccc12
COc1ccc(-c2csc(-c3cccs3)n2)cc1OC
CCC(C(=O)NC1CCCCC1)N(C(=O)c1snc(C(N)=O)c1N)c1ccc(OC)cc1OC (stereo not given)
CCOc1cccc(-n2nnnc2-c2ccc(OC)cc2)c1
CC(c1ccco1)N(C(=O)Nc1ccccc1)C1CCCCC1 (stereo not given)
O=C(COCc1cc(-c2ccc3c(c2)OCO3)on1)N1CCN(c2cccc(Cl)c2)CC1
O=C(NCc1ccc(Cl)cc1)NCc1ccc(Cl)cc1
Cc1nnc(NC(=O)CCCOc2ccccc2)s1
CC(=O)c1cccc(NC(=O)c2cc(C)nn2-c2ccccc2)c1
CCOC(=O)CC1COCCN1C(=O)c1cc(COc2ccc(F)c(F)c2)on1 (stereo not given)
COc1ncnc2sc3c(c12)CCCC3
O=C(CN1C(=O)CSC1=O)N1CCCC(Nc2ccc(F)cc2)C1 (stereo not given)
O=C(NCc1cccs1)c1ccc(CS(=O)Cc2ccccc2Cl)o1 (stereo not given)
COc1ccccc1-n1cn[nH]c1=S
Cc1ccsc1/C=N/Nc1ccc(Cl)nn1
CC1CN(C(=O)CCC(=O)NCc2cccnc2)c2ccccc2O1 (stereo not given)
C=CCOc1ccc(/C=N/n2cncn2)cc1OC
CCOc1ccccc1NC(=O)NC1CCCCCCC1
O=C(CN1CCOC1=O)N1CCCC(Nc2ccc(F)c(F)c2)C1 (stereo not given)
C=CCSc1nc2c(c(=O)[nH]c(=O)n2C)n1Cc1ccccc1
O=C(NCc1ccccc1)C(c1ccco1)N(C(=O)c1csnn1)c1ccccc1F (stereo not given)
O=C(C[n+]1ccccc1)N/N=C/c1ccc(O)cc1
Cc1ccc(C)c(N2CCN(C(=O)Cn3ncn4cccc4c3=O)CC2)c1
CC1CCN(C(=O)c2ccc3c(=O)n4c(nc3c2)CCCCC4)CC1
CN1C(=O)CN2CCc3ccccc3C2c2cc(Cl)ccc21 (stereo not given)
O=C(CSc1n[nH]c(=O)n1-c1ccccc1)Nc1ccccc1C(F)(F)F
COc1cc(C2C(C(=O)c3ccco3)=C(O)C(=O)N2c2cc(C)on2)ccc1OCc1ccccc1 (stereo not given)
COCCN1CCN(C(=O)c2cc(COc3ccc(F)cc3Cl)on2)CC1
CC1CC(C)CN(c2ccc(S(=O)(=O)N3CCOCC3)cc2)C1 (stereo not given)
Cc1ccc2oc(C(=O)N3CCN(C)C[C@@H]3C(C)C)c(C)c2c1
CCCCC(CC)CNCc1cccn1CCN1CCOCC1 (stereo not given)
COCCOC(=O)c1[nH]c2c(c1C)C(=O)CC(c1ccc(OC)cc1)C2 (stereo not given)
O=C(CC1CCCCC1)NCc1ccccc1
CCOC(=O)c1c(-c2cccc(C)c2)csc1NC(=O)c1c(-c2ccccc2)noc1C
COC(=O)c1ccc2c(C(C)(C)O)c(C(C)(C)O)[nH]c2c1
O=C(NCC(=O)N(c1ccccc1)C(C(=O)NCC1CCCO1)c1ccccc1)c1cccs1 (stereo not given)
O=S(=O)(c1cccc(Cn2nnc(-c3ccc(F)cc3)n2)c1)N1CCOCC1
C=CCSc1nnc(N2C(=O)C(O)=C(C(=O)c3ccco3)C2c2ccc(F)cc2)s1 (stereo not given)
CC(CC(=O)Nc1ccc(F)cc1F)S(=O)(=O)c1ccc2c(c1)NC(=O)CO2 (stereo not given)
COc1ccc(CCNC(=O)CCc2cn(C)c3ccccc23)c(OC)c1
CCCNC(=O)COc1coc(CN2CCN(Cc3ccccc3)CC2)cc1=O
O=C(O)c1cc(S(=O)(=O)NC2CCCc3ccccc32)ccc1O (stereo not given)
COc1ccccc1C(=O)N(C1=NC(C)CS1)c1ccc(Cl)cc1 (stereo not given)
O=C(Nc1ccc2oc(-c3ccccc3F)nc2c1)c1ccco1
Cc1coc(C)c1C(=O)CC1(O)C(=O)N(C)c2ccc(Cl)cc21 (stereo not given)
CCOC(=O)c1c(-c2ccccc2)oc2cc(Br)c(O)cc12
O=c1c2c(nc3nc[nH]n13)CCC2
CCn1c(SCC(=O)Nc2ccc3c(c2)OCCO3)nnc1C(C)C
CCCNC(=O)C(=O)Nc1cc2c3c(c1)CCC(=O)N3CCC2
O=C(Cn1ccc2cc(S(=O)(=O)N3CCCC3)ccc21)NCc1ccccc1
O=S(=O)(NCC1CC1)c1ccc(F)c(Cl)c1
Cc1noc(C)c1C(=O)N1CCOCC1
Cc1ccc(OCC(=O)NCCCNC(=O)c2cccnc2)cc1C
O=C(N/C(=C\c1ccc([N+](=O)[O-])cc1)C(=O)N1CCOCC1)c1cccc(Br)c1
CCn1ccnc1CN(C)C(=O)c1cc(COc2ccc(-n3cncn3)cc2)on1
O=C(c1c(F)cccc1Cl)N1CCN(S(=O)(=O)c2ccc3c(c2)OCCCO3)CC1
O=C(NCCc1ccccn1)c1nc(Cn2cc([N+](=O)[O-])cn2)no1
CCC(CCC(C)C1CCC2C3CC=C4CC(O)CC[C@@]4(C)C3CC[C@@]12C)C(C)C (stereo not given in full)
O=C(O)CCn1c(Cc2ccccc2)nc2ccccc21
CCOc1ccc(NC(=O)CSc2nncn2C)cc1
Cc1noc(C)c1COC(=O)COc1ccc(-c2ccccc2)cc1
CCc1ccc(NC(=O)CN2C(=O)COc3ccc(S(=O)(=O)N4CCCC4)cc32)cc1
COc1ccc(N2C(=O)CC(SC(C)C)C2=O)cc1 (stereo not given)
CCOC(=O)c1c(NC(=O)C(C)Sc2c[nH]c3ccccc23)sc2c1CCC2 (stereo not given)
COc1ccc(S(=O)(=O)NC(C)C(=O)NCc2ccncc2)cc1Cl (stereo not given)
CC(C)N(C(=O)Cn1cc(S(=O)(=O)CC(=O)N2CCOCC2)c2ccccc21)C(C)C
Cc1ccc(C)c(NC(=O)c2ccc3nccnc3c2)c1
CCOc1ccc(N(C(=O)c2snc(C(N)=O)c2N)C(C(=O)NCC2CCCO2)c2c[nH]c3ccccc23)cc1 (stereo not given)
COCCn1c(SCC(=O)Nc2nc(C)cs2)nnc1C(C)C
CC1(C)c2[nH]c3ccccc3c2C[C@H]2C(=O)N(N)CC(=O)N21
Cc1noc(C)c1C(=O)OCC(=O)/C=C1\N(C)c2ccccc2C1(C)C

Activity change, negative = inhibition, inactive:
COc1cccc(-c2noc(C3CCCN(C(=O)c4ccc(F)cc4)C3)n2)c1 (stereo not given) -2.97% [at 1.91 µM]
